In PubChem BioAssay AID652096 (National Center for Advancing Translational Sciences (NCATS), 2013) one finds fold change data, which are given here for one compound.

Activity calls are given as the source filed them.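 Rule for the calls: active = fold change of 2 or more in glucocerebrosidase protein level on Western blot; inactive = the rest.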

Chain of Lysosomal acid glucosylceramidase (Homo sapiens) (P04062 40-536 N409S): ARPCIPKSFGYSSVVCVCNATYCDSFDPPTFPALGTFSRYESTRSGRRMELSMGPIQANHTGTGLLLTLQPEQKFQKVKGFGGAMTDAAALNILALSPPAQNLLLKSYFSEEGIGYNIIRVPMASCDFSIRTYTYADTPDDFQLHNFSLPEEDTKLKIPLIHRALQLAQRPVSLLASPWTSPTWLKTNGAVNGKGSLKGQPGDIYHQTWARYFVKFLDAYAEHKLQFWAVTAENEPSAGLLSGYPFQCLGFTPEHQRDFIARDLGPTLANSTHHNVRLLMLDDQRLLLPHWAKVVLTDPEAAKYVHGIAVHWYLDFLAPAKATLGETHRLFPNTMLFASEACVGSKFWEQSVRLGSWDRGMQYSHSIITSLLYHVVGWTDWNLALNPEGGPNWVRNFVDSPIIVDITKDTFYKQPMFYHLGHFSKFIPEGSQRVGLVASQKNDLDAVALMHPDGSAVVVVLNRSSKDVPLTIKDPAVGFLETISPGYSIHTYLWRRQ

This assay addresses Lysosomal acid glucosylceramidase (Homo sapiens) (UniProt P04062). Put plainly: Extended Characterization of Activators of N370S glucocerebrosidase as a Potential Chaperone Treatment of Gaucher Disease: Western Blot. To be noted: Patient cells, GCase protein level, hits give high values. From the text: Glucocerebrosidase (GCase) catalyzes the hydrolysis of beta-glucocerebroside to glucose and ceramide in lysosomes. Mutations in the glucocerebrosidase gene result in Gaucher disease, an autosomal recessive lysosomal storage disorder. Many of the mutations encountered in patients with Gaucher disease are missense alterations that may cause misfolding, decreased stability and/or mistrafficking of this lysosomal protein. […] These inhibitors include iminosugar analogs and other inhibitors that were discovered as part of previous work. However, the enhancement of enzyme activity by the chaperone action of an enzyme inhibitor must be balanced against the direct inhibition of the enzyme. […] In this extended characterization of our probe, we have further characterized the activity of our probe in relevant models. In this Western Blot assay, we examined the effects of compounds to increase GCase activity. NIH Chemical Genomics Center [NCGC] NIH Molecular Libraries Probe Production Centers Network [MLPCN] MLPCN Grant: MH086442 Assay Submitter (PI): Ellen Sidransky, NHGRI
The cells were plated and exposed to the compounds. Cells were harvested and the cell extracts were subjected to SDS-PAGE and Western blotting procedures to evaluate the extent of upregulation of GCase activity.
As to `C#Cc1ccc(NC(=O)c2cnn3c(C)cc(C)nc23)cc1`, the fold change was 2 (active).
